Screening results (PubChem)
RE007 growth inh – less growth of the S. pombe RE007 Vpr strain; Potency, µM (top dose mostly 92.2 µM), without a hit: at the highest dose activity change, negative = less growth, most hits filed as inhibitors; hit rate 0.21% among 360,000; AID 651644; S. pombe RE007 Vpr strain, BacTiter-Glo ATP luminescence, 24 h; active = well fitted falling curve with a large enough effect; inconclusive = small, poorly fitted or top-dose-only effect; inactive = no such curve, though single readings can be large or run the other way; also: potency is read from the fitted curve at half-maximal effect; % is scaled to controls: 0 for no effect and ±100 for the full control effect; nearly all actives have a fitted effect of over 50% in size
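Fission yeast RE007 carrying one integrated HIV-1 vpr copy, seeded at OD 0.01 in PMG+AL medium with 23 nL pinned compound. Grown 24 h at 30 degrees; viability read by BacTiter-Glo luminescence after 5 min.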
CHX counter-1 – affects cycloheximide protein synthesis inhibition readout, counter-screen; hit rate 12% among 300,000; cell reporter, cycloheximide protein synthesis inhibition counterscreen; max response, %; in the data active = max response mostly above about 13%, no sharp cut-off; inactive = mostly below about 14%; also: read at 38.3 µM for the half of the compounds with a filed dose; 0% is about no effect
Shiga toxin inh – Shiga toxin inhibition. hit rate 9.2% among 290,000. AID 2315. Vero cells, Shiga toxin protein synthesis inhibition reporter. inhibition, % at 38.7 µM; in the data active = inhibition mostly above about 28%, no sharp cut-off; inactive = mostly below about 43%; also: 0% is about no effect
TbPYK inhibitor – inhibitors of Trypanosoma brucei pyruvate kinase; Q57TT1; Potency, µM (series often up to 76.8 µM), inactives show at the highest dose activity, negative = inhibition, hits mostly inhibitors; TbPYK enzyme, Kinase-Glo Plus ATP luminescence, 45 min; hit rate 0.12% among 410,000; AID 624173; also: potency is read from the fitted curve at half-maximal effect; % is scaled to controls: 0 for no effect and ±100 for the full control effect; nearly all actives have a fitted effect of over 50% in size
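Luminescent Kinase-Glo Plus end-point after 45 min room-temperature reaction of T. brucei pyruvate kinase started with 130 uM ADP (final). Buffer TEA 50 mM pH 7.2 with KCl, MgCl2, BSA, Tween-20; titration-based qHTS with fitted concentration-effect curves.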
LmPK inh – inhibitors of Leishmania mexicana pyruvate kinase | Q27686 | purified LmPK, Kinase-Glo ATP luminescence, 1 h | Potency, µM (doses to about 57.5 µM), without a hit: top-dose activity change, negative = inhibition, actives largely listed as inhibitors | hit rate 0.37% among 290,000 | AID 1721; also: potency is read from the fitted curve at half-maximal effect; % is scaled to controls: 0 for no effect and ±100 for the full control effect
Target sequence (Q27686 whole entry, looked up): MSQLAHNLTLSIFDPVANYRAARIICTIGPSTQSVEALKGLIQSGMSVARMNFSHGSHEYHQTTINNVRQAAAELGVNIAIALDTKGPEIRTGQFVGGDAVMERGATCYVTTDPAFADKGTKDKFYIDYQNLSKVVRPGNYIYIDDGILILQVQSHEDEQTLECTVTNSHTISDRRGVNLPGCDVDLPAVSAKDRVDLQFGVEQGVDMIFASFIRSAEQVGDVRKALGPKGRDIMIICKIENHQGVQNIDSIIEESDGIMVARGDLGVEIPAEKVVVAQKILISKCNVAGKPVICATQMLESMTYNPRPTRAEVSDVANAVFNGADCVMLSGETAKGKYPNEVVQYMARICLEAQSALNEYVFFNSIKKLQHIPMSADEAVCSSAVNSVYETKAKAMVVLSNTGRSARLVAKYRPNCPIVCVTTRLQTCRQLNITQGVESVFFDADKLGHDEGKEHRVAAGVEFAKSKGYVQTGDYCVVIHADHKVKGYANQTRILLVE
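Kinase-Glo luminescence read after 1 h RT reaction of 0.1 nM LmPK with 0.5 mM PEP and 0.1 mM ADP. Activity scaled between uninhibited and enzyme-free controls.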
Giardia FBPA inh-1 – Giardia lamblia aldolase inhibition. Potency, µM (titrated, usually from 59.6 µM), without a hit: at the highest dose activity, negative = inhibition, hits mostly inhibitors. A8B2U2. hit rate 0.71% among 290,000. AID 2451. purified Giardia FBPA; also: potency is read from the fitted curve at half-maximal effect; % is scaled to controls: 0 for no effect and ±100 for the full control effect; nearly all actives have a fitted effect of over 55% in size
Target sequence (A8B2U2 whole entry, looked up): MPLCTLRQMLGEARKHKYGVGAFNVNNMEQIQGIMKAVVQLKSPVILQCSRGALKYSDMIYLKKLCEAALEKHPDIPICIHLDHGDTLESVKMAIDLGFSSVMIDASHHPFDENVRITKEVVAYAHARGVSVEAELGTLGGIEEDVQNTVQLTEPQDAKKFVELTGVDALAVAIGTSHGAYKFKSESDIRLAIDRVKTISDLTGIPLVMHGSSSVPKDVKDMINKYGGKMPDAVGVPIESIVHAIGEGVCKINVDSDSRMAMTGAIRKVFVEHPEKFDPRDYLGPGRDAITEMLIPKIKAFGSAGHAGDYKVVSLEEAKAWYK
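Giardia FBPA (40 nM reagent) was preincubated 10 min at RT with compound (up to 57.5 uM final), then substrate plus GAPDH/TPI/NAD/arsenate coupling system with diaphorase/resazurin was added; resorufin fluorescence (525/598 nm) was read after 20 min.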
LmPK inh confirm – Inhibits Leishmania mexicana pyruvate kinase, confirmation. shares compounds with LmPK inh. purified LmPK, Kinase-Glo ATP luminescence, 1 h. Potency, µM (top dose mostly 57.5 µM), for the others: at the top dose activity change, negative = inhibition, usual class: inhibitors. hit rate 40% among 150. AID 2559;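 active = compounds giving a full or partial concentration-response curve, as inhibitors or activators; inconclusive = weak, top-dose-only or unclear curve responses; inactive = no response at any tested dose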
CHX counter-2 – affects protein synthesis reporter in cycloheximide counter-screen | shares compounds with Shiga toxin inh | Cycloheximide counterscreen, protein synthesis reporter, Shiga toxin assay | Potency, µM (doses to about 38.3 µM), without a hit: top-dose activity (activation), most hits filed as activators | hit rate 3% among 510 | AID 2318; calls by dose curve; also: potency is read from the fitted curve at half-maximal effect; 0% is about no effect
Giardia growth – Giardia lamblia growth inhibition; shares compounds with Giardia FBPA inh-1; Giardia lamblia trophozoite growth inhibition; Potency, µM (doses to about 57.5 µM), for the others: at the top dose activity change, negative = inhibition, hits mostly inhibitors; hit rate 5% among 1,500;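 also: potency is read from the fitted curve at half-maximal effect; trophozoites exposed to compound for 48 h at 37 °C; % is scaled to controls: 0 for no effect and ±100 for the full control effect; nearly all actives have a fitted effect of over 70% in size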
Mammalian tox – counter-screen for Giardia aldolase inhibitors: mammalian cell toxicity. hit rate 4% among 1,500. Potency, µM (titrated, usually from 57.5 µM), without a hit: top-dose viability change, negative = toxicity, most hits filed as inhibitors. AID 2786. mammalian cell viability counter-screen, qHTS. shares compounds with Giardia FBPA inh-1;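 also: Chinese hamster ovary cells used as mammalian cytotoxicity surrogate; viability measured as cellular ATP by luminescence; potency is read from the fitted curve at half-maximal effect; compound exposure lasted 48 h before reading; % is scaled to controls: 0 for no effect and ±100 for the full control effect; nearly all actives have a fitted effect of over 60% in size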
Giardia FBPA inh-2 – confirmation of Giardia fructose-bisphosphate aldolase inhibitors | shares compounds with Giardia FBPA inh-1 | purified Giardia aldolase enzyme activity, qHTS | Potency, µM (titrated, usually from 57.5 µM), inactives show top-dose activity change, negative = inhibition, actives largely listed as inhibitors | hit rate 5% among 1,500 | AID 2787; also: potency is read from the fitted curve at half-maximal effect; % is scaled to controls: 0 for no effect and ±100 for the full control effect; nearly all actives have a fitted effect of over 45% in size
Rabbit aldolase – blocks rabbit muscle aldolase in Giardia aldolase selectivity test | hit rate 4% among 1,500 | shares compounds with Giardia FBPA inh-1 | Rabbit muscle FBPA enzyme inhibition, selectivity counter-screen | Potency, µM (series often up to 57.5 µM), for inactives: at the top dose activity, negative = inhibition, actives largely listed as inhibitors; also: potency is read from the fitted curve at half-maximal effect; % is scaled to controls: 0 for no effect and ±100 for the full control effect; nearly all actives have a fitted effect of over 60% in size
GAPDH coupling – GAPDH inhibition flagged for Giardia aldolase hits; shares compounds with Giardia FBPA inh-1; GAPDH coupling enzyme counterscreen, biochemical, qHTS; Potency, µM (series often up to 57.5 µM), for the others: top-dose activity change, negative = inhibition, most hits filed as inhibitors; hit rate 6% among 1,500; AID 2795; also: potency is read from the fitted curve at half-maximal effect; % is scaled to controls: 0 for no effect and ±100 for the full control effect; nearly all actives have a fitted effect of over 55% in size
* = called active by the depositor; [ ] = dose if it differs, or a comment. The sample as a whole holds a higher share of hits than the screen did. Unless noted, calls follow the shape of the dose curve; as a rule, active = well fitted curve in the direction sought with a large enough effect; inconclusive = small, poorly fitted or top-dose-only effect, or another doubt; inactive = no such curve, though single readings can be large; an effect the other way counts as inactive or inconclusive.

Results for O=C(Cn1cc2c(n1)CCCCC2)Nc1ccccc1Br ?
RE007 growth inh: -11%; CHX counter-1: 11; Shiga toxin inh: 73*; TbPYK inhibitor: -5%; LmPK inh: -1%; Giardia FBPA inh-1: -2%; CHX counter-2: -1%

What do the screens show for `CCOC(=O)C1CCCN(C(=O)c2cc(Nc3ccc(OC)c(OC)c3)nc3ccccc23)C1` (stereo unspecified)?
RE007 growth inh: 2%; CHX counter-1: 10; Shiga toxin inh: 38*; TbPYK inhibitor: 11%; LmPK inh: -1%; Giardia FBPA inh-1: -7%; CHX counter-2: 4%

How did C=CC1=C2C=C(C3CC3)N(CCN3CCOCC3)C=C2C(=O)C(C)(OC(=O)c2ccco2)C1=O (stereo unspecified) do in these assays?
LmPK inh: -6%[11.5 µM]; Giardia FBPA inh-1: inconclusive

Results for C[C@]12CC[C@@H]3c4cc(O)c(O)cc4CC[C@H]3[C@@H]1CC[C@@H]2O ?
RE007 growth inh: -15%[18.4 µM]; CHX counter-1: 2; Shiga toxin inh: 25; TbPYK inhibitor: inconclusive; LmPK inh: 0.56µM*; Giardia FBPA inh-1: 16µM*; LmPK inh confirm: inconclusive; Giardia growth: 7%; Mammalian tox: -15%; Giardia FBPA inh-2: 4µM*; Rabbit aldolase: inconclusive; GAPDH coupling: -29%

Results for Cc1ccc(C(=O)Nc2ccc3ccccc3c2)cc1 ?
RE007 growth inh: -16%; CHX counter-1: -3; Shiga toxin inh: -5; TbPYK inhibitor: -11%; LmPK inh: 0%; Giardia FBPA inh-1: -5%

How did O=C(NCc1ccccc1)C1CCCC1 do in these assays?
CHX counter-1: 6; Shiga toxin inh: 21*; LmPK inh: -6%; Giardia FBPA inh-1: -2%; CHX counter-2: 4%

Results for COc1cccc(Nc2nc(NCCO)c3ccccc3n2)c1 ?
RE007 growth inh: 0%; CHX counter-1: 10; Shiga toxin inh: 50*; TbPYK inhibitor: -9%; LmPK inh: 1%; Giardia FBPA inh-1: -18%; CHX counter-2: 1%

What do the screens show for `CCN1CCN(C(=O)c2ccc3c(=O)n(CCC4=CCCCC4)c(=O)[nH]c3c2)CC1`?
RE007 growth inh: 7%; CHX counter-1: 11; Shiga toxin inh: 29*; TbPYK inhibitor: -2%; LmPK inh: -1%; Giardia FBPA inh-1: 6%; CHX counter-2: inconclusive

How did O=C(O)c1cncc(C#Cc2ccccc2)c1 do in these assays?
RE007 growth inh: -5%; CHX counter-1: 1; Shiga toxin inh: -7; TbPYK inhibitor: 5%; LmPK inh: 3%; Giardia FBPA inh-1: -1%

How did CCCCN1C(=O)N(CCc2ccc(F)cc2)S(=O)(=O)c2cc(C(F)(F)F)ccc21 do in these assays?
RE007 growth inh: -3%; TbPYK inhibitor: 6%

What do the screens show for `CCOC(=O)N1CCN(C(=O)CSCC(=O)Nc2nc(-c3ccc(OC)cc3)cs2)CC1`?
RE007 growth inh: 3%; CHX counter-1: 10; Shiga toxin inh: -3; TbPYK inhibitor: -12%; LmPK inh: -1%; Giardia FBPA inh-1: 1%

How did Cc1ccc(Cn2cccc(NC(=O)NC3CCCCC3)c2=O)cc1 do in these assays?
RE007 growth inh: 20%; CHX counter-1: -2; Shiga toxin inh: 30; TbPYK inhibitor: -2%; LmPK inh: 5%; Giardia FBPA inh-1: -6%; LmPK inh confirm: -1%

Results for CC(=O)OCC(=O)[C@]1(O)C(OC(C)=O)CC2C3CCC4=CC(=O)C=C[C@@]4(C)[C@]3(F)C(O)C[C@]21C (stereo partly specified) ?
Giardia FBPA inh-1: 0%

How did COCCNC(=O)/C(C#N)=C/c1c(N2CCN(c3ccc(OC)cc3)CC2)nc2c(C)cccn2c1=O do in these assays?
RE007 growth inh: -17%; CHX counter-1: 1; Shiga toxin inh: -3; TbPYK inhibitor: -9%; LmPK inh: -1%; Giardia FBPA inh-1: 1%

Results for O=c1c2ccccc2[se]n1-c1ccccc1 ?
RE007 growth inh: -21%; CHX counter-1: 13; Shiga toxin inh: 19; TbPYK inhibitor: 8.9µM*; LmPK inh: 22µM*; Giardia FBPA inh-1: 7.9µM*; LmPK inh confirm: 13µM*; Giardia growth: 20µM*; Mammalian tox: inconclusive; Giardia FBPA inh-2: inconclusive; Rabbit aldolase: 22µM*; GAPDH coupling: -6%

How did O=C(Nc1ccccc1)c1ccc[nH]1 do in these assays?
RE007 growth inh: -7%; CHX counter-1: -2; Shiga toxin inh: 40*; TbPYK inhibitor: -15%; LmPK inh: -8%; Giardia FBPA inh-1: 2%; CHX counter-2: 4%

How did Cc1ccc(-n2c(C)c(C)c3c(N)ncnc32)cc1 do in these assays?
RE007 growth inh: -20%; CHX counter-1: 2; Shiga toxin inh: 34*; TbPYK inhibitor: -19%; LmPK inh: -2%; Giardia FBPA inh-1: 6%; CHX counter-2: 2%

Results for O=C(Nc1ccccc1)c1ccccc1O ?
RE007 growth inh: -30%; CHX counter-1: 18; Shiga toxin inh: 59*; TbPYK inhibitor: -8%; LmPK inh: -2%; Giardia FBPA inh-1: 1%; CHX counter-2: 22µM*

How did CN(Cc1cn(C)nc1-c1cccc(Cl)c1)Cc1nccn1C do in these assays?
RE007 growth inh: 8%; CHX counter-1: -2; Shiga toxin inh: 1; TbPYK inhibitor: -8%; LmPK inh: 2%; Giardia FBPA inh-1: 0%; LmPK inh confirm: -1%
